# According to PubChem BioAssay (NCI):
# Compounds without any hit were thinned out: in the full panel of roughly 83,000, 20% have a hit.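 Growth was measured after 48 h exposure to one concentration of compound in 96-well plates. Values under 10 count as active.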 Unmarked numbers belong to inactive results. Active and inactive are the calls of the source.
# What was measured:
# Assay in all cases: NCI-60 one-dose screen, 48 h (100 = growth as untreated, 0 = no growth, -100 = all killed)
# Settings in all cases: 10 µM unless noted
# DU-145 prostate = system: DU-145 prostate
# K-562 leukemia = system: K-562 leukemia
# MALME-3M melanoma = system: MALME-3M melanoma
# MDA-MB-231 breast = system: MDA-MB-231 breast
# RXF 393 renal = system: RXF 393 renal
# SF-268 CNS = system: SF-268 CNS
# SF-295 CNS = system: SF-295 CNS
# SF-539 CNS = system: SF-539 CNS
# UACC-257 melanoma = system: UACC-257 melanoma
# M14 melanoma = system: M14 melanoma
SMILES,growth (DU-145 prostate),growth (K-562 leukemia),growth (MALME-3M melanoma),growth (MDA-MB-231 breast),growth (RXF 393 renal),growth (SF-268 CNS),growth (SF-295 CNS),growth (SF-539 CNS),growth (UACC-257 melanoma),growth (M14 melanoma)
C/C(=N\N=C1/C(=O)Nc2ccccc21)c1ccc2c(c1)Nc1ccccc1S2,53.2%,31.8%,35.5%,39%,96.1%,55.3%,57.8%,71.7%,27.5%,65%
CC1(c2cc3cc(Cl)ccc3oc2=O)NC(=O)c2c(/C=C/C(=O)OC3CC4CCC3(C)C4(C)C)cccc2N1 (stereo not given),71.2%,21.6%,84.6%,75.1%,52%,78.5%,46.1%,87.2%,57.2%,69.6%
CC(=O)/C=C/c1cccc2c1C(=O)NC(C)(c1cc3cc(Br)ccc3oc1=O)N2 (stereo not given),19.1%,0.91% (active),31.3%,18%,-12.9% (active),56.1%,39%,19.2%,27.2%,31.4%
COc1ccc(NC(=O)Nc2ccc(OCc3ccc(F)cc3)cc2)cc1,88.5%,82.6%,62.3%,53.5%,35%,61.3%,102%,0.894% (active),85.9%,77%
S=C(NCCc1ccccc1)Nc1ccc(OCc2nc3ccccc3[nH]2)cc1,110%,101%,102%,109%,122%,100%,104%,102%,99.1%,95.9%
CC12CC[C@@H]3[C@]4(C)COC(c5cn[nH]c5-c5cccc(Br)c5)O[C@@H]4CC[C@@]3(C)[C@@H]1CC(C1=CCOC1=O)O2 (stereo not given in full),53.5%,15%,37.7%,35.1%,6.19% (active),47%,34.9%,54.8%,41.8%,22.3%
CNS(=O)(=O)c1ccc(Nc2ccc(C(F)(F)F)cc2)c(-c2cn(C)cn2)c1,62.3%,21.5%,68.1%,60.3%,52.1%,41.5%,43.7%,64.4%,64%,49.8%
O=C(O)Cn1c(O)c(/C=C2/C=c3cc4c(cc3=NC2=O)OCCO4)sc1=S,118%,106%,100%,103%,117%,118%,94.6%,107%,108%,111%
CC(C)Sc1nc(NCCc2c[nH]c3ccccc23)c(C#N)c(-c2ccc(F)cc2)n1,40.6%,9.31% (active),80.6%,11.2%,-3.65% (active),45.1%,49.4%,40.1%,90.2%,46.8%
COc1ccc2[nH]cc(-c3nnc(N)nc3-c3c[nH]c4ncc(Br)cc34)c2c1,92.6%,74.1%,92.5%,73.4%,79.2%,85.5%,82%,70.7%,127%,97.6%
Cc1sc(C(NC(=O)OCCn2c([N+](=O)[O-])cnc2C)C(F)(F)Cl)nc1-c1ccc(OC(F)(F)F)cc1 (stereo not given),-70.4% (active),0.935% (active),-75% (active),-94.8% (active),-88.6% (active),-38.6% (active),-98.8% (active),-92.4% (active),-73% (active),-67.5% (active)
CC1CN(c2oc(-c3ccc([N+](=O)[O-])cc3)nc2C#N)CC(C)O1 (stereo not given),117%,105%,95.7%,95.9%,108%,107%,95.5%,93.9%,102%,103%
CC1(C)CC[C@]2(C(=O)Nc3ccccc3)CC[C@]3(C)C(=CCC4[C@@]5(C)C[C@@H](O)[C@H](O)[C@@](C)(CO)C5CC[C@]43C)C2C1 (stereo not given in full),76.8%,33.3%,73.9%,53.5%,17.6%,61.2%,50.4%,63%,65.6%,56.1%
O=S(=O)(Nc1cccc(-n2cnc3cc(-c4ccc(O)cc4)ccc32)c1)C1CC1,27.5%,8.55% (active),46.1%,42.4%,4.76% (active),31.9%,11.9%,-11.6% (active),68.4%,29.7%
NS(=O)(=O)c1ccc(CCNC(=O)CSc2ccc(-c3ccc(Br)cc3)nn2)cc1,71.1%,36%,75.9%,85.2%,87.7%,72.5%,59.9%,79.2%,38.5%,77%
Cc1ccc([C@H]2C(C(=O)c3ccc(Cl)cc3)C3(N[C@@H]2c2ccccc2)C(=O)Nc2ccc(Cl)cc23)cc1 (stereo not given in full),71.8%,22.2%,87.2%,50.7%,27%,55.8%,48.2%,77%,69.8%,44.8%
C=C1CCC2C3(C)COC(c4ccc(F)cc4)OC3CCC2(C)C1CC(O)C1=CCOC1=O (stereo not given),59.3%,15.2%,63.2%,53.5%,35.7%,103%,64.7%,56.3%,57.9%,24.7%
COc1cc2c(c(OC)c1OC)C(=O)CC(c1cccc(NC(=O)c3cccc(NC(=O)[C@H](C)NC(=O)OC(C)(C)C)c3)c1)O2 (stereo not given in full),61.7%,40.7%,70.3%,69%,90%,53.6%,65.9%,85.2%,77%,76%
C#CCOc1ccc(/C=N/Nc2nc(-c3cc4cc(OC)ccc4oc3=O)cs2)cc1OC,31.5%,34.7%,2.64% (active),44%,-88.8% (active),57.2%,41.2%,28.2%,54.7%,42.2%
Cn1cc(NC(=O)c2cc(NC(=O)c3ccc(C#Cc4ccccc4)cc3)cn2C)cc1C(=O)NCCCN1CCOCC1,56.4%,-41.5% (active),-84.8% (active),4.99% (active),-4.28% (active),63.2%,-81.9% (active),-85.5% (active),-28.8% (active),-86.4% (active)
O=C(c1ccccc1)C(c1c[nH]c2ccccc12)c1c[nH]c2ccccc12,71.7%,10.3%,72.8%,57.5%,46.8%,60.3%,85.4%,85.4%,76.8%,61.1%
